Laboratory results: paper PMC10163288
These entries were drawn from the full list. The hit rate among all sequences tested is not known here. Values without a mark were called inactive.

B1: il2ra_site1_3nfp_sap_17_mot_HHH_b1_07644_af2_000000110_0001_40_57_H_._HEEHE_2706_0001_0000400054_0000001_0_0001_af2pred_0001_af2pred_1_swapped (protein)
chain: SSSSDALEFVEELAEKAFENNDKFQLRALYKLLREALEKTGNPEAEEVLEKVEELLRELQSSSSS
B2: il2ra_site2_2erj_sap_25_mot_ca9fcc9ace360711d783d1260e4fbff1_0001_1_af2_000000007_0001_15_32_H_._7f39e2d7389de0c2f60e905c27398b6a_0001_1_af2_0001_0000400011_000 … (protein)
chain: SSSSSYEERVEELLEEAEEAYREGDLHAVYRLAVEALHVASELGDQELIRLVAEFVEKISDSSSS
B3: il2ra_site1_2b5i_sap_16_mot_HHH_b1_01419_af2_000000080_0001_42_53_H_._HHH_b1_05266_af2_0001_0000100001_0000001_1_0001_af2pred_dldesign_0_af2pred (protein)
chain: SSSSSNQDEVYRLYKEALRLYKEGKREEAKKVLEEALKLAEKNKDEVAVKELKELLKRLESSSSS
B4: il2ra_site1_1z92_normal_mot_9b3351f2f66fbcc824ad33b4da01f8ef_0001_af2_000000012_0001_16_32_H_._HHH_b1_08171_0001_0000100006_0000001_0 (protein)
chain: SSSSSEEVLKKDLRFAVEARNPSSFRRLAELARRDLKEAGDEEALREFEEFVEELEQELGSSSSS
B5: il2ra_site1_1z92_normal_mot_HHH_b1_00893_000000159_0001_19_35_H_._43152d1d296b358565056a4a32fd9b81_0001_1_af2_0001_0000300029_0000001_0_af2pred_0001_af2pred_1_s … (protein)
chain: DDEELEEKLKEAAENRDVEKLEELLRELLELLGDPAVKFLLEFFERLLKRDEEDAVKNVLRFVSF
B6: il2ra_site1_2b5i_normal_mot_HHH_b1_06428_000000224_0001_1_17_H_._HHH_b1_02461_0001_0000700038_0000001_0_af2pred_dldesign_0_af2pred (protein)
chain: SSSSSSLAEARRLLLETEELLKAGKLEELAKLKKRIDALKAASDDPKVKKIADLINEALESSSSS
B7: il2ra_site2_2erj_normal_mot_c2bf78bdce995293a161f7082e24b401_0001_af2_000000082_0001_17_32_H_._HHH_b1_07868_0001_0000100001_0000001_0 (protein)
chain: SSSSSDEEEIRREVEELLEKVEEVPDLEEAYRLANEALRLASRLQDEELLRLILEVVQRHSSSSS
B8: il2ra_site2_3nfp_normal_mot_HHH_b1_05627_af2_000000038_0001_43_56_H_._HHH_b1_07199_af2_0001_0000600017_0000001_0 (protein)
chain: SSSSDKAEEYLRIALELLEEAIKAGDEESAKSILEVARLAAELHNDEEVEERLEELEELLSSSSS
B9: il2ra_site1_3nfp_normal_mot_HHH_b1_04049_af2_000000244_0001_42_55_H_._d1fb33ed66649044859e967e86ea168f_0001_af2_0001_0000200005_0000001_0 (protein)
chain: TKEKAIEDIIRALKQLPDPEVRELAEEAEELLENGDPEEALKVLKEAAKLLGDPVLEKLIEQYLT
B10: il2ra_site2_3nfp_sap_7_mot_HHH_b2_00746_000000285_0001_20_36_H_._HHH_b2_00413_af2_0001_0000200017_0000001_0_0001 (protein)
chain: SSSSDEVEELLREIRELLEEGDTYEAAQLLVRVSEIAAKLGDPELVKIVLELYKILKEKASSSSS
B11: il2ra_site2_3nfp_normal_mot_HHH_b1_05785_af2_000000002_0001_41_57_H_._HHH_b1_03527_af2_0001_0000800015_0000001_0 (protein)
chain: SSSSDEAEEYVKAALALLEEALEQGDEELFEKLARLIELAIEDLGNPELEERLEELKERGSSSSS
B12: il2ra_site2_2erj_sap_23_mot_ca9fcc9ace360711d783d1260e4fbff1_0001_1_af2_000000007_0001_15_32_H_._HHH_b2_04203_af2_0001_0000300022_0000001_0_0001 (protein)
chain: SSSDREEARVHFLAFRAMRLNNNGNPEEAQKVLEEAKEIAEENNNEELREWLEAMERTIKHSSSS
B13: il2ra_site2_3nfp_sap_18_mot_HHH_b1_07556_000000077_0001_42_55_H_._HHH_b2_07201_0001_0000400029_0000001_0_0001 (protein)
chain: SSSSDEEEEVKRSLEYLKAVAKLHNDEELQEVIEEAERILEEDNDPEKAAEALSEIALKLASSSS
B14: il2ra_site1_2b5i_sap_7_mot_HHH_b1_05947_000000126_0001_42_56_H_._HHH_b1_05810_af2_0001_0000100008_0000001_1_0001_af2pred_0001_af2pred (protein)
chain: SSSSSEEEQRAFELYHEASRAFSNGDKERARELLEEAIELAEEAGDPKIKRELEQFLEMLSSSSS
B15: il2ra_site1_3nfp_sap_21_mot_HHH_b2_04910_af2_000000236_0001_1_18_H_._4946fae19574d7b03d9e348227509a78_0001_0001_0000300023_0000001_0_0001_af2pred_0001_af2pred (protein)
chain: SSSDEREVHKLLKEALEAALKGNPEEARELLEEAERLAKELNNPRAEHTVEKALKSFERARSSSS
B16: il2ra_site2_2erj_normal_mot_76e6e8f7232a9e65eeaab5ff8ecb4c96_0001_000000242_0001_17_31_H_._HHH_eva_0320_af2_0001_0000500007_0000001_1 (protein)
chain: SSTEEEEVRRVVEEAEELIKRGDLEEAEEVLSEAFTLVYELGDEELVILILELAHELVRLLAKSS
B17: il2ra_site2_2erj_normal_mot_af86707857d369f3e1d85dcabc5f9321_0001_000000201_0001_14_29_H_._HHH_b1_07617_0001_0001000035_0000001_1_af2pred_0001_af2pred (protein)
chain: SSSSDEEEQIERLLREARELLEEGDPERAREVVWEAAQLAAESDNEELLKEILELLREIHGSSSS
B18: il2ra_site1_2b5i_normal_mot_HHH_b1_00432_000000039_0001_1_18_H_._HHH_b1_02735_0001_0000300013_0000001_0_af2pred_dldesign_0_af2pred (protein)
chain: SSSSSSDEEIEAAEDLALQALKEKDKEKRKELLEEALRLAQKGKDAKLVAQIQELLERLKSSSSS

What follows are binders tested against il2ra, P01589 (assay: yeast display titration).
Chain of il2ra, P01589 (P01589 whole entry): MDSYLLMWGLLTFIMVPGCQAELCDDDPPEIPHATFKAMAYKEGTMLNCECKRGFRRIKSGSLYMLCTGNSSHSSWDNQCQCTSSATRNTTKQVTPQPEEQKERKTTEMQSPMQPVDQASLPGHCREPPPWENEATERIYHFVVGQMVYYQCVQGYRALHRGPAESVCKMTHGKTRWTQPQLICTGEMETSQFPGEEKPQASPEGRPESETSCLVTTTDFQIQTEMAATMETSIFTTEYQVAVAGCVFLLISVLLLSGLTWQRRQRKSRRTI

Binder	apparent Kd
B1	no binding seen
B2	no binding seen
B3	no binding seen
B4	> 1500 nM
B5	> 2780 nM
B6	no binding seen
B7	no binding seen
B8	no binding seen
B9	no binding seen
B10	no binding seen
B11	no binding seen
B12	no binding seen
B13	no binding seen
B14	no binding seen
B15	no binding seen
B16	no binding seen
B17	no binding seen
B18	no binding seen
